About 79,000 compounds went through this panel and 15% of them were active in at least one assay; those are over-represented in the sample as a whole. Active and inactive are the calls of the source. Cut-off read from the data, not from the text of the source: active = growth inhibition above about 70%; inactive = the rest.
Assay: NCI Yeast Anticancer Drug Screen. Data for the CLN2oe strain (AID 163);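 note: 0% = growth of vehicle-only control cultures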
Conditions: S. cerevisiae CLN2oe strain, hits give high values
Procedure: Growth inhibition of yeast strains with defined genetic alterations is measured as a screen for potential anti-cancer activity. Selected strains with alterations in DNA damage repair or cell cycle control were exposed to compounds and growth inhibition was measured relative to vehicle treated controls. The strain used in this assay is CLN2oe

Measured: growth inhibition

CC(=O)OCC(C)Cc1cc2c(cc1Br)OCO2 (stereo not given)
inactive: at 1.2 µM -7% | at 3.7 µM -9% | at 11.0 µM -16% | at 33.0 µM -16% | at 100.0 µM -15%

C=C1CCC(O)C/C1=C/C=C1\CCCC2(C)C1CCC2C(C)CCCC(C)C (stereo not given)
inactive: at 1.2 µM -11% | at 3.7 µM 8% | at 11.0 µM 2% | at 33.0 µM 6% | at 100.0 µM 39%

CCCCCCCCCCCCCCCCOP(=O)(O)OCC(N)C(=O)O (stereo not given)
inactive: at 1.2 µM 6% | at 3.7 µM -10% | at 11.0 µM -3%
active: at 33.0 µM 94% | at 100.0 µM 97%

Cc1cc(N(CCOS(C)(=O)=O)CCOS(C)(=O)=O)ccc1C=Nc1ccc(-c2nc(Cc3ccccc3)sc2C)cc1
inactive: at 1.2 µM 23% | at 3.7 µM 0% | at 11.0 µM 57%
active: at 33.0 µM 91% | at 100.0 µM 97%

CCN(CC)CCNc1ccc2ncn3c4cc(OC)c(OC)c(=O)c4c(O)c1c23
inactive: at 1.2 µM -6% | at 3.7 µM -4% | at 11.0 µM 0% | at 33.0 µM -2% | at 100.0 µM 5%

CNC(=O)OCc1c(COC(=O)NC)c(-c2ccc(Cl)cc2)n2c1CCC2
inactive: at 1.2 µM -21% | at 3.7 µM -1% | at 11.0 µM -9% | at 33.0 µM -6%
active: at 100.0 µM 94%

COC(=O)NC1C(C)OC(OC2C/C=C(/C)C3C=CC4C(OC5CC(OC6CC(O)C(OC7CC(O)C(OC)C(C)O7)C(C)O6)C(O)C(C)O5)C(C)CC(C)C4C3(C)/C(O)=C3\C(=O)OC4(CC(C)C(CO)=CC4/C=C\2C)C3=O)CC1(C)[N+](=O)[O-] (stereo not given)
inactive: at 1.2 µM 27% | at 3.7 µM 15% | at 11.0 µM 20% | at 33.0 µM 18% | at 100.0 µM 28%

CN(C)[C@@H]1C(=O)C(C(N)=O)=C(O)[C@@]2(O)C(=O)C3=C(O)c4c(O)cccc4C[C@H]3C[C@@H]12
inactive: at 1.2 µM -7% | at 3.7 µM -15% | at 11.0 µM 27%
active: at 33.0 µM 98% | at 100.0 µM 99%

— PubChem BioAssay (NCI)
